# Data taken from PubChem BioAssay (NCI).
# Compounds without any hit were thinned out: in the full panel of roughly 83,000, 20% have a hit.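 Cells were grown in 96-well plates and exposed to the test compound at a single concentration for 48 hours; results are reported as percent growth, with values below 10 considered active.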 A number with no mark means an inactive call. Activity calls are given as the source filed them.
# Tested on: LOX IMVI melanoma
# Assay: NCI-60 one-dose screen, 48 h (100 = growth as untreated, 0 = no growth, -100 = all killed)
# Conditions: 10 µM unless noted
row,SMILES,growth
1,NC1=NC(=O)NC1(c1ccccc1)c1ccccc1,91.3%
2,N#C/C(C(=O)c1ccccc1)=C1/C(=O)Nc2ccccc21,104%
3,CN(Cc1cccc(C(F)(F)F)c1)C(=O)[C@@H](CC(=O)N1CCC(N2CCCCC2)CC1)N1C(=O)[C@@H](N2C(=O)OC[C@@H]2c2ccccc2)[C@H]1/C=C/c1ccccc1,69.2%
4,CCOc1ccc(S(=O)(=O)Nc2ccc3c(c2)N(S(=O)(=O)CC)CCC3)cc1,83.4%
5,CCOC(=O)C(=Cc1ccccc1[N+](=O)[O-])C(=O)OCC,-18.5% (active)
6,COc1cc(/C=C/C(=O)/C=C/c2ccc(-n3ccnc3C)cc2)ccc1O,-88.7% (active)
7,CCOC(=O)CC(c1ccccc1)C(C#N)c1ccccc1 (stereo unspecified),103%
8,Cc1ccc(C2=C/C(=C/c3ccc(Br)cc3)C(=O)N2CCc2ccc(S(N)(=O)=O)cc2)cc1,99.6%
9,Cc1ccc(NC(=O)N[C@@H](Cc2cc(F)cc(F)c2)C(=O)N[C@@H]2C(=O)N3CCC[C@H]3C(=O)N3CCCC[C@H]3C(=O)N[C@@H](C)C(=O)N3C[C@H](C)C[C@H]3C(=O)O[C@H]2C)cc1,38.2%
10,C=C(C)[C@@H]1CC[C@]2(C)[C@H](CC[C@@H]3[C@@H]([C@@](C)(O)CCC=C(C)C)CC[C@]32C)[C@@]1(C)CCC(=O)O,-100% [100 µM] (active)
11,C=CCCCCCCCCC(=O)OC(C)C,100%
12,O=C1Nc2ccccc2/C1=C/C(=O)c1ccc(N2CCCCC2)cc1,43.3%
13,O=C(N=c1n(-c2ccccc2)nc2n1CCN2C1=NCCN1C(=O)c1ccc(Cl)cc1)c1ccc(Cl)cc1,86.6%
14,CC1=CC[C@@H]2C(C)(C)[C@@H](O)CC[C@@]2(C)[C@@H]1COc1ccc2ccc(=O)oc2c1,52.2%
15,CSc1nc2sc3cc(Cl)c(Cl)cc3n2c(=N)c1C#N,94.5%
16,COc1ccc(C(=O)CCC(=O)O)cc1,90.2%
17,O=C(CCNCc1ccccc1)c1ccccc1,105%
18,NC(=O)CC1C=CCC1 (stereo unspecified),103%
19,CCNc1cc2c(cc1Br)-c1ccccc1C2=O,88.1%

row,SMILES,growth
1,O=C(O)c1cn(C2CC2)c2cc(N3CCN(Cc4c(O)ccc5ccccc45)CC3)c(F)cc2c1=O,37.1%
2,CCOC(=O)COc1ccc2c(c1)O/C(=C\c1ccc(O)cc1)C2=O,97.9%
3,Nc1cc(NN=C(c2ccc(O)cc2)c2ccc(O)cc2)c([N+](=O)[O-])cc1[N+](=O)[O-],-32.5% (active)
4,CCCCCCNC(=O)Nc1ncnc2c1ncn2-c1ccccc1,102%
5,C[C@]12CCc3c(ccc4cc(O)ccc34)[C@@H]1CC[C@H]2O,96.4%
6,Nc1nc(Nc2ccccc2)c2ncn(Cc3ccc4c(c3)OCO4)c2n1,48%
7,COc1ccc(OC)c(NC=O)c1,100%
8,Fc1cc2[nH]ncc2c2c3c(c(-c4cn[nH]c4)nc12)CCCC3,0.769% (active)
9,CCN(CC)CCCCCCNc1cccc2cc(Br)cnc12,69.3%
10,O=C(CSc1nc2ccc([N+](=O)[O-])cc2[nH]1)Nc1cccc(Cl)c1,27.7%
11,CCN(CC)CCCOc1ccc2c(c1)O/C(=C\c1cccc(OC)c1)C2=O,70.7%
12,CC1(C)C(=O)/C(=C\c2ccco2)C[C@]2(C)[C@H]3CC=C4[C@@H]5C[C@](C)(C(=O)O)CC[C@]5(C)CC[C@@]4(C)[C@]3(C)CC[C@@H]12,-93.6% [100 µM] (active)
13,C=C(C)[C@@H]1CC[C@]2(C(=O)NCCCCCCN(CCCN)CCCN)CC[C@]3(C)[C@H](CC[C@@H]4[C@@]5(C)CC[C@H](OCCCN)C(C)(C)[C@@H]5CC[C@]43C)[C@@H]12,5.71% [100 µM] (active)
14,C=C(C)[C@@H]1CC[C@]2(COC(=O)c3ccccc3C(=O)O)CC[C@]3(C)[C@H](CC[C@@H]4[C@@]5(C)CC[C@H](OC(=O)c6ccccc6C(=O)O)C(C)(C)[C@@H]5CC[C@]43C)[C@@H]12,11.2% [100 µM]
15,COc1ccc2c(c1)c(-c1noc(-c3cn(C)c4ncc(F)cc34)n1)cn2C,52.4%
16,c1ccc(-c2nnc(-c3c[nH]c4ncccc34)s2)cc1,97%
17,O=C1COCCN1c1ccc(NCc2cn(Cc3ccc(F)cc3)c3ccccc23)cc1,83.9%
18,CC(=O)Nc1ccc2nc3ccc(NC(C)=O)cc3[n+](-c3ccccc3)c2c1,96.8%
19,CCCCNC(=O)NS(=O)(=O)Cc1ccccc1,107%

# Tested on: SK-MEL-28 melanoma
# Assay: as above
# Conditions: 10 µM unless noted
row,SMILES,growth
1,NC1=NC(=O)NC1(c1ccccc1)c1ccccc1,109%
2,N#C/C(C(=O)c1ccccc1)=C1/C(=O)Nc2ccccc21,113%
3,CN(Cc1cccc(C(F)(F)F)c1)C(=O)[C@@H](CC(=O)N1CCC(N2CCCCC2)CC1)N1C(=O)[C@@H](N2C(=O)OC[C@@H]2c2ccccc2)[C@H]1/C=C/c1ccccc1,93.3%
4,CCOC(=O)CC(c1ccccc1)C(C#N)c1ccccc1 (stereo unspecified),95.5%
5,C=C(C)[C@@H]1CC[C@]2(C)[C@H](CC[C@@H]3[C@@H]([C@@](C)(O)CCC=C(C)C)CC[C@]32C)[C@@]1(C)CCC(=O)O,-83% [100 µM] (active)
6,O=C1Nc2ccccc2/C1=C/C(=O)c1ccc(N2CCCCC2)cc1,105%
7,CC1=CC[C@@H]2C(C)(C)[C@@H](O)CC[C@@]2(C)[C@@H]1COc1ccc2ccc(=O)oc2c1,91.4%
8,COc1ccc(C(=O)CCC(=O)O)cc1,112%
9,O=C(O)c1cn(C2CC2)c2cc(N3CCN(Cc4c(O)ccc5ccccc45)CC3)c(F)cc2c1=O,27.8%
10,Nc1cc(NN=C(c2ccc(O)cc2)c2ccc(O)cc2)c([N+](=O)[O-])cc1[N+](=O)[O-],80.8%
11,CCCCCCNC(=O)Nc1ncnc2c1ncn2-c1ccccc1,104%
12,C[C@]12CCc3c(ccc4cc(O)ccc34)[C@@H]1CC[C@H]2O,99.3%
13,Nc1nc(Nc2ccccc2)c2ncn(Cc3ccc4c(c3)OCO4)c2n1,63.5%
14,CC1(C)C(=O)/C(=C\c2ccco2)C[C@]2(C)[C@H]3CC=C4[C@@H]5C[C@](C)(C(=O)O)CC[C@]5(C)CC[C@@]4(C)[C@]3(C)CC[C@@H]12,-75.1% [100 µM] (active)
15,C=C(C)[C@@H]1CC[C@]2(C(=O)NCCCCCCN(CCCN)CCCN)CC[C@]3(C)[C@H](CC[C@@H]4[C@@]5(C)CC[C@H](OCCCN)C(C)(C)[C@@H]5CC[C@]43C)[C@@H]12,101% [100 µM]
16,COc1ccc2c(c1)c(-c1noc(-c3cn(C)c4ncc(F)cc34)n1)cn2C,91.3%
17,c1ccc(-c2nnc(-c3c[nH]c4ncccc34)s2)cc1,99.6%
18,CC(=O)Nc1ccc2nc3ccc(NC(C)=O)cc3[n+](-c3ccccc3)c2c1,166%
